# Measurements taken from PubChem BioAssay.
# “And” between values parts separate entries of the source, which are not always exact repeats. Equal entries are not always repeated. For part of these data: Results with a measured potency or affinity are listed apart. The source made the active and inactive calls.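 Rule for the calls, unless noted: active = z-score of at least 1.8 in each of two replicates, scored against plate mean and spread of sample wells; inactive = the rest.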 Peptide text beside a SMILES is read from it.
# Experiments:
# [1] = blockers of polyQ-driven CASP3 activation – cell-based (AID 1583); settings: polyglutamine-induced caspase-3 activation, cell assay; stronger effect = higher value;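 tested at 10 µM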
# [2] = yeast 75Q aggregation reduction – 75Q-TubU reporter (AID 1593); settings: Yeast 75Q polyglutamine aggregation reporter
# [3] = restoration of touch response, mutant HTT neurons – whole organism, C. elegans mechanosensory neurons, N-terminal huntingtin (AID 1599); settings: C. elegans polyQ-huntingtin mechanosensory neurons, stronger effect = higher value
# [4] = blockers of cytochrome c efflux from mitochondria – biochemical, purified mitochondria (AID 1603); settings: stronger effect = lower value;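 note: mouse liver mitochondria challenged with calcium chloride; signal normalized to the plate average as 100%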
# [5] = polyglutamine aggregate formation blockers (AID 1604); settings: polyglutamine-induced protein aggregation inhibition assay; stronger effect = higher value; tested at 2.5 µM
# [6] = glutamate transport activators, MN-1 cells, MN-1 cell line (AID 1612); settings: MN-1 motor neuron cells, stronger effect = higher value;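 note: tested at 1 µM final; 0% = mean of DMSO vehicle wells on each plate; positive means more glutamate uptake than control and negative means less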
# [7] = GFP-Q80 aggregate reduction, neuronal-like cells, cell-based, NGF-treated PC12, GFPQ80 (AID 1614); settings: PC12 NGF-treated GFP-polyQ80 inclusion reduction;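 note: lower means fewer inclusions and 0 means no inclusions at all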
# [8] = 75Q-TubH aggregate inhibition, S. cerevisiae, yeast (AID 1616); settings: S. cerevisiae 75Q-TubH polyglutamine aggregation suppression; stronger effect = higher value
# [9] = compounds altering circadian rhythm period length – cell-based, LOPAC library, luminescence reporter (AID 2774; call rule not given here;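 note: values are relative to mean of DMSO wells on each plate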); settings: circadian reporter cells, at 7 µM, actives lie on both sides
# [10] = system: Hepatitis C virus NS3 helicase; assay: blockers of NS3h binding to ssDNA – biochemical, fluorescence polarization, LOPAC1280 library, primary screen (AID 687035; in the data active = inhibition above about 37%); settings: Purified HCV NS3 helicase, Cy5-dT15 ssDNA binding fluorescence polarization; stronger effect = higher value; concentration not given here
# [11] = molecular target: 6-phosphogluconate dehydrogenase, decarboxylating (Homo sapiens) (UniProt P52209); assay: inhibition of human phosphogluconate dehydrogenase – biochemical, recombinant enzyme, NADPH absorbance, primary screen (AID 1159550;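 active = at least 20% inhibition of 6-phosphogluconate dehydrogenase activity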); settings: recombinant 6PGD, NADPH absorbance 341 nm; at 10 µM; stronger effect = higher value
# Chain of 6-phosphogluconate dehydrogenase, decarboxylating (Homo sapiens) (P52209 whole entry, looked up): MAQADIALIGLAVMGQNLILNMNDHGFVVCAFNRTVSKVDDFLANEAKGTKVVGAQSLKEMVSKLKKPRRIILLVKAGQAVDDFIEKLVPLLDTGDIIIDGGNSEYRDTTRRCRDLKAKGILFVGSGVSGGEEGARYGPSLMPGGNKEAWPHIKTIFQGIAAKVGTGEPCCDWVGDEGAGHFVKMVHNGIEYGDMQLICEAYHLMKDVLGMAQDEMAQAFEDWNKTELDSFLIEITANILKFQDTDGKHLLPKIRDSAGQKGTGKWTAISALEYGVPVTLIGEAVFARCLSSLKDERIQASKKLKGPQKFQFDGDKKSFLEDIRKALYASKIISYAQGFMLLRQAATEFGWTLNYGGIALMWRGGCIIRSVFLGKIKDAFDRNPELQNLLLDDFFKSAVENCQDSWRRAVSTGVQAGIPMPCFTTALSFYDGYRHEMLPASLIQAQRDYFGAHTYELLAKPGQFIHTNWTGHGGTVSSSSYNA
# [12] = EMT-state selective cytotoxicity in co-culture – imaging, PC-3E GFP, TEM4-18 mCherry, primary screen (AID 1345086;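 active = compounds killing one labelled cell type while sparing the other, by normalised counts and ratio limits, not self-fluorescent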;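 for all read-outs here: cells exposed to compound for 72 h before imaging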;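 for red/green cell ratio (normalised): normalised mesenchymal count divided by normalised epithelial count so high means epithelial killing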); settings: PC-3E GFP / TEM4-18 mCherry co-culture, imaging cell counts, at 1 µM; for red/green cell ratio (normalised): actives lie on both sides, counts scaled to control wells, 1 = unselective
# [13] = blockers of cellular phospholipid synthesis – cell-based, LOPAC library, screen 4, primary screen (AID 1347384; call rule not given here); settings: animal cells, phospholipid biosynthesis inhibition screen; at 10 µM
# [14] = MELAS cybrid and Rieske KO viability enhancers – cell-based, MELAS cybrids, Rieske KO mouse fibroblasts, CellTiter-Glo, primary screen (AID 1508586;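 active = mean z-score across replicates of 1.96 or higher in either the MELAS or the Rieske mutant cell line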;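 note: z relative to plate mean and SD of compound and empty wells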); settings: low glucose
# [15] = galactose survival enhancers in mitochondrial complex I cybrids – cell-based, galactose medium, ATP luminescence, primary screen (AID 1645843); settings: complex I mutant cybrid cells, 72 h, stronger effect = higher value;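 note: positive z means more ATP and so rescue of galactose-driven cybrid death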
# [16] = P. berghei load reduction in hepatocytes – cell-based, HepG2, luciferase luminescence, HepG2 viability, primary screen (AID 624349; in the data active = parasite load remaining mostly below about 12%, no sharp cut-off; inactive = mostly above about 10%;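 note: 100% = mean of DMSO negative control wells on the same plate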); settings: P. berghei liver stage in HepG2, luciferase luminescence, concentration not given here; parasite load remaining: stronger effect = lower value; viability: measured here: HepG2 viability without parasites
# [17] = viability loss with induced miR-34 in A549 – imaging, A549 dox-inducible miR-34, nuclei and caspase counts, primary screen (AID 1347080;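 active = compounds whose cell count with miR-34 switched on is under 0.7 times the count with it off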); settings: A549 miR-34 inducible, Hoechst nuclei count, 48 h
# [18] = molecular target: NAD(+) hydrolase SARM1 (Homo sapiens) (UniProt Q6SZW1); assay: blocking NAD cleavage by SARM1 SAM-TIR – cell lysate, NAD-Glo luminescence (AID 1508614;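 active = compound whose remaining NAD level is above about 45 nM, limit read from the data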;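 note: higher remaining NAD means stronger inhibition of SARM1 NADase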); settings: SAM-TIR HEK293T lysate NADase, at 1 µM, stronger effect = higher value
# Chain of NAD(+) hydrolase SARM1 (Homo sapiens) (Q6SZW1 whole entry, looked up, the tested form may be a part): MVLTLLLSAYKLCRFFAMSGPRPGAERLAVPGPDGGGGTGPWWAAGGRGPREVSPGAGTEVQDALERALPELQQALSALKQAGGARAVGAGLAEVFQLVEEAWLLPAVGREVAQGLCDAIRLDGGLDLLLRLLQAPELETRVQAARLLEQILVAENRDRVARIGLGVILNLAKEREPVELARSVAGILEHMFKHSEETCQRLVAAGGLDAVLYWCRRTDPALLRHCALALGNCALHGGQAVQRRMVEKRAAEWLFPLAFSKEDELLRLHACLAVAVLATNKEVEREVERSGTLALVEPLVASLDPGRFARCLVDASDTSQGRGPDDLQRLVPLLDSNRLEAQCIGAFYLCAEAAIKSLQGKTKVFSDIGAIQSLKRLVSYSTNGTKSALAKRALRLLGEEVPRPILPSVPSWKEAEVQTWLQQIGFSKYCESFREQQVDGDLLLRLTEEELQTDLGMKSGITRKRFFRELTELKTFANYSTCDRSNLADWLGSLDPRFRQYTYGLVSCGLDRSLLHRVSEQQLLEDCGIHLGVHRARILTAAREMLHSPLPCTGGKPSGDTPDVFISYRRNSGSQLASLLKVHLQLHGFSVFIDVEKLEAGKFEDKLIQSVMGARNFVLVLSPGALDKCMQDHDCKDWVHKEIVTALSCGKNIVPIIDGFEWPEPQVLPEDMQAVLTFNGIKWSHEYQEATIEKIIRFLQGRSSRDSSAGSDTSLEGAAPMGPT
# [19] = molecular target: Mitogen-activated protein kinase 7 (Homo sapiens) (UniProt Q13164); assay: Gal4-ERK5 driven luciferase induction – cell-based, HTS, primary screen (AID 1508626;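 active = luciferase signal above three times the same-plate solvent-only control wells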;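 note: luciferase driven by Gal4-ERK5 fusion binding five Gal4 sites before minimal TATA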); settings: HeLa Gal4-ERK5 transactivation, 18 h, at 5 µM, stronger effect = higher value
# Chain of Mitogen-activated protein kinase 7 (Homo sapiens) (Q13164 whole entry, looked up, the tested form may be a part): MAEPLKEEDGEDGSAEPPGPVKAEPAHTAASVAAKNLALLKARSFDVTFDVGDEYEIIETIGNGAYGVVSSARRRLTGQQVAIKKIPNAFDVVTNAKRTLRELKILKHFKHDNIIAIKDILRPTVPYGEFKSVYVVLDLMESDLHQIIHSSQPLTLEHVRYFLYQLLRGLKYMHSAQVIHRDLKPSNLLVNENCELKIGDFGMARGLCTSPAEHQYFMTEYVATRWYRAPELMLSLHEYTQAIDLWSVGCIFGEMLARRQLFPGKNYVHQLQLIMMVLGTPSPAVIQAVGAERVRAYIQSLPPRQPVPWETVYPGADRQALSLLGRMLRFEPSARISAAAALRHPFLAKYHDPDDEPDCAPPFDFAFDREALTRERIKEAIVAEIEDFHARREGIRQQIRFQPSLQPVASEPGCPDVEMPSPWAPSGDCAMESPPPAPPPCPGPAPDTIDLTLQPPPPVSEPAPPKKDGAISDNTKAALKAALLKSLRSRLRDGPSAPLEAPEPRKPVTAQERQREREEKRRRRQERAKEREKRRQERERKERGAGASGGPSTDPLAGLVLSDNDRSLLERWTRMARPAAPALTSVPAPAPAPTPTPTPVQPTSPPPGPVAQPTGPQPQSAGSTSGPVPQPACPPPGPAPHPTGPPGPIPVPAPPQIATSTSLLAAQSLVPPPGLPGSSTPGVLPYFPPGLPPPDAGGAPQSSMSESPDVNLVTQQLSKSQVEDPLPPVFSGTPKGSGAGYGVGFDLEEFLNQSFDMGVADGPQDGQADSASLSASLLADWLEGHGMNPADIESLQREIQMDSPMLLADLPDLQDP
# [20] = measured here: epithelial PC-3E GFP cell survival
# [21] = measured here: mesenchymal TEM4-18 mCherry cell survival
# [22] = MELAS cybrid survival, CellTiter-Glo 48 h, stronger effect = higher value
# [23] = Rieske KO mouse fibroblast survival, CellTiter-Glo 72 h
# [24] = measured here: total cells with miR-34 induction, stronger effect = lower value
# [25] = stronger effect = lower value, cell number ratio, induced over uninduced
smiles,measurement,setting,value
CN1C2CCC1CC(OC(=O)C(CO)c1ccccc1)C2 (stereo not drawn),inhibition,[1],-7.62%
same,score,[2],1.48
same,rescue above control,[3],-4.85
same,cytochrome c release ratio,[4],1.14
same,inhibition of aggregation,[5],83.1%
same,glutamate uptake change,[6],7.04%
same,inclusion score,[7],2
same,aggregation suppression score,[8],1.57
same,period change,[9],0.005 hour (inactive) and 0.075 hour (inactive)
same,inhibition,[10],0% (inactive) and -1% (inactive)
same,inhibition,[11],-2.64% (inactive)
same,red/green cell ratio (normalised),[12],1.05 (inactive)
same,normalised cell number,[12]; [20],0.95
same,normalised cell number,[12]; [21],1
same,outcome,[13],inactive
same,z-score,[14]; [22],-0.14 (inactive)
same,z-score,[14]; [23],-0.261
same,z-score,[15],0.025 (inactive) and 0.13 (inactive)
CCCc1nn(C)c2c(=O)[nH]c(-c3cc(S(=O)(=O)N4CCN(C)CC4)ccc3OCC)nc12,parasite load remaining,[16],94.8% (inactive) and 65.8% (inactive) and 48% (inactive)
same,viability,[16],89.3% and 101% and 108%
same,inhibition,[11],6.7% (inactive)
same,red/green cell ratio (normalised),[12],0.98 (inactive)
same,normalised cell number,[12]; [20],1.05
same,normalised cell number,[12]; [21],1.03
same,cell count,[17]; [24],10500 and 7310 and 9670
same,outcome,[13],inactive
same,z-score,[14]; [22],-0.38 (inactive) and -0.0288 (inactive) and 1.25 (inactive)
same,z-score,[14]; [23],-0.0156 and 0.388 and 1.37
same,remaining NAD,[18],10 nM (inactive)
same,luciferase signal,[19],60 AU (inactive)
same,z-score,[15],0.235 (inactive) and 0.33 (inactive)
O=C(/C=C/c1ccc(O)c(O)c1)OCCc1ccccc1,period change,[9],0.335 h (inactive)
same,inhibition,[10],-2% (inactive)
same,inhibition,[11],14% (inactive)
same,red/green cell ratio (normalised),[12],0.72 (inactive)
same,normalised cell number,[12]; [20],1.3
same,normalised cell number,[12]; [21],0.94
same,fold change,[17]; [25],1.03 (inactive) and 1.01 (inactive) and 1.12 (inactive)
same,outcome,[13],inactive
same,luciferase signal,[19],56 AU (inactive)
same,z-score,[15],-1.37 (inactive) and -0.615 (inactive)
CC(=O)N[C@@H](CC(=O)O)C(=O)N[C@@H](CCC(=O)O)C(=O)O (Ac-Asp-Glu-OH),inhibition,[1],12.9%
same,score,[2],1.12
same,rescue above control,[3],7.68
same,cytochrome c release ratio,[4],1.15
same,inhibition of aggregation,[5],1.96%
same,glutamate uptake change,[6],0%
same,inclusion score,[7],2
same,aggregation suppression score,[8],1.06
same,inhibition,[11],-7.58% (inactive)
same,red/green cell ratio (normalised),[12],0.86 (inactive)
same,normalised cell number,[12]; [20],1.17
same,normalised cell number,[12]; [21],1.01
same,fold change,[17]; [25],0.963 (inactive)
same,fold change,[17]; measured here: relative caspase fold change +Dox/-Dox,0.542
same,cell count,[17]; [24],8810
same,cell count,[17]; measured here: total cells without miR-34 induction,9150
same,z-score,[15],-0.67 (inactive)
COc1cc2c(cc1OC)[C@@H]1C(=O)c3ccc4c(c3O[C@@H]1CO2)C=CC(C)(C)O4,inhibition,[11],-0.416% (inactive)
same,red/green cell ratio (normalised),[12],0.71 (inactive)
same,normalised cell number,[12]; [20],0.9
same,normalised cell number,[12]; [21],0.64
same,luciferase signal,[19],44 AU (inactive)
